# Screening results from PubChem.
# Shown are actives, neighbours in structure and some others; about 14% of the full set was active somewhere.
# HSD17B inhib = inhibitors of human HSD17B10 dehydrogenase. Q99714. recombinant HSD17B10, NADH fluorescence kinetic. Potency, µM (highest dose often 57.1 µM), for inactives: top-dose activity change, negative = inhibition, actives largely listed as inhibitors. 75,000 compounds, 7.6% hits. AID 893;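 note: the protocol describes HADH2 (HSD17B10) and not the HSD17B4 of the title; potency is the fitted concentration of half-maximal effect; % is set by controls: 0 for no effect and ±100 for the full control effect; nearly all actives have a fitted effect of over 70% in size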
#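 His-tagged E. coli-expressed HADH2 at 20 nM in 100 mM Tris-HCl pH 9.0 with 0.01 % Tween-20, preincubated 15 min with compound at room temperature. Reaction with 1 mM NAD+ and 90 uM beta-hydroxybutyryl coenzyme A; NADH fluorescence (360/450 nm) read kinetically over 4 min, last minus first point.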
# AID923 = qHTS Assay for Allosteric/Competitive Inhibitors of Caspase-1: Spectroscopic Profiling in AFC Spectral Region | compound fluorescence, AFC spectral region (405/520 nm) | Potency, µM (highest dose often 57.5 µM), without a hit: top-dose fluorescence increase, actives largely listed as activators | 75,000 compounds, 1.1% hits; note: potency is the fitted concentration of half-maximal effect; 0% is about no effect
#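 Baseline compound fluorescence (AFC region, 405 nm ex/520 nm em) taken from the intercept of kinetic reads with 50 nM caspase-1 and 5 uM Ac-WEHD-AFC; normalized to an on-plate AFC standard curve; compounds titrated up to 57 uM.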
# 4-MU autofl = compound fluoresces in the 4-MU spectral region. compound autofluorescence, 340/450 nm, 4-MU equivalents; stronger effect = higher value. max dye-equivalent concentration, M. 59,000 compounds, 11% hits; in the data active = max dye-equivalent concentration above about 10 nM; inconclusive = mostly about 1.1 nM to 9.6 nM
#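 Compounds in 100 mM Tris, pH 8.0, incubated 15 min at room temperature, then fluorescence read at 340 nm excitation/450 nm emission. Signal converted to 4-MU dye-equivalent concentration using an on-plate six-point 4-MU standard curve.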
# CRE Fsk mod = modulators of forskolin-stimulated CRE signaling in CHO cells | Potency, µM (series often up to 38.2 µM), without a hit: at the top dose activity change, negative = inhibition, actives largely listed as activators | CHO CRE-bla reporter (cAMP response element driving beta-lactamase), forskolin EC10, beta-lactamase ratio | 71,000 compounds, 2.5% hits | AID 662; active = well fitted activation curve with a large enough effect in the signal ratio, with a control signal flat, not every such curve was filed as active; inconclusive = small, poorly fitted or top-dose-only effect, or effect the other way, or a change in a side signal; the % refers to the signal ratio; note: potency is the fitted concentration of half-maximal effect; % of control where 0% means no effect
#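 Modulation of forskolin-driven signalling is measured in CHO cells carrying a CRE-controlled beta-lactamase reporter. Cells are stimulated with EC10 NKH 477 in the presence of titrated compound for 3 h at 37 °C, then loaded with CCF4 for 2 h at room temperature.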
# A350 autofl = A350 region autofluorescence. Compound autofluorescence, 340/450 nm, Alexa 350 dye-equivalents; stronger effect = higher value. max dye-equivalent concentration, M. 59,000 compounds, 11% hits. AID 590; in the data active = max dye-equivalent concentration above about 10 nM; inconclusive = mostly about 1.1 nM to 9.6 nM
# HADH2 inh = inhibitors of human HADH2 dehydrogenase; 73,000 compounds, 3.4% hits; recombinant HADH2, NADH fluorescence, beta-hydroxybutyryl-CoA; Potency, µM (highest dose often 57.1 µM), without a hit: at the highest dose activity change, negative = inhibition, most hits filed as inhibitors; note: potency is the fitted concentration of half-maximal effect; % is set by controls: 0 for no effect and ±100 for the full control effect; nearly all actives have a fitted effect of over 60% in size
# Target sequence (Q99714 whole entry, looked up, one chain of several): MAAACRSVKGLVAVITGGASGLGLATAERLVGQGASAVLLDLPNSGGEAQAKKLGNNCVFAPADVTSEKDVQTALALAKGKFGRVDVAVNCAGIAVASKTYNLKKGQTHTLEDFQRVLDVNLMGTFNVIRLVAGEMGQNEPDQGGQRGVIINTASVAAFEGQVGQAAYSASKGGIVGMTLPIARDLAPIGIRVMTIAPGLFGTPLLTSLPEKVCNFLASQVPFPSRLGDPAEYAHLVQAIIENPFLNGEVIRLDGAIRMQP
#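 20 nM HADH2 + cpd, 15 min RT; add 1 mM NAD+/90 uM beta-hydroxybutyryl-CoA; kinetic fluorescence 360/450 nm, 4 min. Tris-HCl pH 9.0, 0.01% Tween-20.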
# Active calls of the source: *; i = inactive; ? = inconclusive; · = no result shown; [ ] = another dose, or the depositor's remark. Unless noted, calls come from the whole dose curve; as a rule, active = well fitted curve in the direction sought with a large enough effect; inconclusive = small, poorly fitted or top-dose-only effect, or another doubt; inactive = no such curve, though single readings can be large; an effect the other way counts as inactive or inconclusive.
SMILES,HSD17B inhib,AID923,4-MU autofl,CRE Fsk mod,A350 autofl,HADH2 inh
COC(=O)c1ccc(CSc2ccc3nnc(-c4cccnc4)n3n2)o1,10.2%,1.7%,·,?,·,-11.3%
COc1ccc2nc(NC(=O)c3ccoc3C)sc2c1,31.6µM*,-1.4%,i,5.4%,i,25.1µM*
O=S(=O)(c1cccc(-c2cn3cccnc3n2)c1)N1CCCCCC1,25.1µM*,0.5%,6.77e-07M*,7.4%,4.36e-07M*,?
Clc1ccc(Cn2cc(/C=N/n3cnnc3)c3ccccc32)cc1,-25.4%,-1.5%,1.12e-08M*,?,1.27e-08M*,?
O=S(=O)(c1cccc(-c2cn3cccnc3n2)c1)N1CCOCC1,31.6µM*,-1.1%,2.34e-06M*,?,3.18e-06M*,10µM*
O=C(CCS(=O)(=O)c1ccc(Br)cc1)N1CCN(c2ccccc2F)CC1,2.1%,2.6%,1.63e-08M*,6.7%,1.46e-08M*,2.9%
COC(=O)c1ccc(CSc2nnc(-c3ccncc3)n2Cc2ccccc2)o1,-2.3%,0.0%,i,22.2%,i,3.2%
CCOC(=O)C1CCCN(CCC(C)c2ccccc2)C1 (stereo not drawn),6.9%,-1.5%,i,3.7%,i,7.3%
COC(=O)c1[nH]c2ccc(Cl)cc2c1NC(=O)CN1CCc2cc(OC)c(OC)cc2C1,-24.0%,0.3%,i,12.5%,i,-3.6%
O=C(CSc1ncnc2c1oc1ccccc12)Nc1ccc2c(c1)OCCO2,-13.9%,0.4%,i,?,i,10.2%
COCCNC(=O)c1ccc(Cc2nc3ccccc3[nH]2)cc1,1.6%,0.9%,·,·,·,-7.1%
CO[C@H]1COC(=O)[C@H](C)NC(=O)[C@@H](C)COC(=O)[C@H]2CCCN2C(=O)C/C=C\[C@H]1C,1.9%[11.4 µM],0.0%[11.5 µM],·,·,·,5.5%[11.4 µM]
CC(=O)c1ccc(S(=O)(=O)N(Cc2cc3cc4c(cc3[nH]c2=O)OCCO4)CC2CCCO2)cc1 (stereo not drawn),4.7%,0.4%,?,2.6%,?,-2.1%
O=S(=O)(c1ccc(Br)cc1)N1CCN(S(=O)(=O)c2ccc(Br)cc2)CC1,9.5%[11.4 µM],0.7%[11.5 µM],i,-7.7%[7.6 µM],i,0.5%[11.4 µM]
COc1ccc(Oc2ncc3ncc(=O)n(C[C@H]4CCCO4)c3n2)cc1,-21.8%,-0.6%,i,-26.5%,i,-4.6%
Clc1nnc2ccc(-c3ccccc3)nn12,25.1µM*,1.1%,·,?,·,?
O=S(=O)(c1cccc2nsnc12)N1CCN(C/C=C/c2ccccc2)CC1,·,·,i,·,i,·
COc1ccc(-c2nnc(CSc3nc4ccccc4c(=O)n3CC(C)C)o2)cc1OC,-4.4%,-0.8%,i,3.16µM*,i,2.1%
CS(=O)(=O)N1CCC2(CCN(C(c3ccccc3)c3ccccc3)CC2)CC1,5.3%,-1.6%,i,-4.1%,i,11.9%
COc1ccc2[nH]c(C)c(C(=O)CN3CCOCC3)c2c1,·,·,i,·,i,·
COc1cccc(N2CCN(Cc3nc(N)nc(Nc4ccccc4)n3)CC2)c1,?,2.9%,4.18e-06M*,-8.3%,5.27e-06M*,?
COc1ccc(C(=O)Nc2cc(C)on2)cc1,2.7%,-0.4%,·,?,·,-1.4%[11.4 µM]
CC(=O)NC1CC(C)(C)N(OC(C)=O)C(C)(C)C1,-9.9%,-0.8%,i,-6.7%,i,-1.8%
CC1CCN(CCC(=O)N2CCCc3c2c(=O)oc2ccc(O)cc32)CC1,-9.8%,-4.1%,?,?,?,-18.7%
Cc1nc2cnc(N3CCOCC3)nc2n(CCc2ccccc2)c1=O,?,8.2%,1.03e-08M*,12.6µM*,1.33e-08M*,19.6%
SMILES,HSD17B inhib,AID923,4-MU autofl,CRE Fsk mod,A350 autofl,HADH2 inh
COCCn1c(=O)c(C)nc2cnc(N3CCN(C)CC3)nc21,31.6µM*,12.5%,8.13e-08M*,9.4%,9.93e-08M*,23.7%
O=C(CSc1nnc2ccccn12)N1CCc2ccccc2C1,31.6µM*,-1.6%,i,-2.3%,?,0.1%
O=C(c1cccs1)c1cn(CC(=O)N2CCc3ccccc3C2)c2ccccc12,-7.0%,2.0%,1.13e-08M*,-18.2%,?,-4.7%
C[C@@H](C(=O)O)c1ccc(C[C@@H]2CCCC2=O)cc1,5.6%,0.6%,i,-3.6%,i,13.6%
Cc1ccc2c(c1)c1cccc3c1n2CCN3CCC(N)=O,31.6µM*,9.2%,·,?,·,?
Brc1cccc(-c2nnc3n2CCCCC3)c1,11.7%,2.6%,1.41e-08M*,3.8%,1.64e-08M*,2.3%
CCOc1ccc(C2C(C#N)=C(N)SC(N)=C2C#N)c(OCC)c1,31.6µM*,1.9%,i,?,i,?
O=C(CN1CCN(c2ccccc2F)CC1)c1ccc2cc[nH]c2c1,25.1µM*,5.4%,·,?,·,?
Cc1onc(-c2ccccc2Cl)c1C(=O)Nc1cccc(-c2cn3cccnc3n2)c1,25.1µM*,0.4%,6.75e-07M*,?,7.68e-07M*,i
Cn1c(CN2CCOCC2)nnc1SCC(=O)Nc1nccs1,-0.1%,0.6%,1.62e-08M*,?,1.75e-08M*,-7.1%
CCN1CCN(C(=O)c2cc3nc(-c4ccccc4)cc(C(F)(F)F)n3n2)CC1,3.9%,2.4%,1.37e-08M*,?,1.25e-08M*,11.5%
O=C(CN(C1CCCCC1)S(=O)(=O)c1ccc(Cl)cc1)NCc1ccncc1,-0.1%,0.2%,·,-11.4%,·,1.1%
O=c1o[nH]c(-c2ccccc2)c1C1=NCCCCC1,1.6%,1.5%,1.07e-05M*,14.4%,1.14e-05M*,2.9%
O=C1c2ccccc2S(=O)(=O)N1CC(O)Cn1ccc2ccccc21 (stereo not drawn),6.9%,0.5%,i,-15.3%,i,12.5%
CS(=O)(=O)N1CCC2(CCN(Cc3nccs3)CC2)CC1,-1.8%,2.0%,i,3.5%,i,0.9%
CN1CCN(CCCNC(=O)c2cc3c(=O)n(C)c4ccccc4c3s2)CC1,25.1µM*,2.4%,·,?,·,93.6%
CCOC(=O)c1[nH]cnc1C(=O)Nc1ccccn1,3.3%,-0.8%,·,?,·,1.4%
Cc1nn(-c2ccccc2)c(C)c1C(=O)Nc1nnc(-c2ccco2)o1,-3.6%,-0.2%,i,-5.1%,i,-4.8%
CCOc1cc(N2CCOCC2)c(OCC)cc1NC(=O)Cn1[nH]c(=O)c2ccccc2c1=O,8.4%,0.2%,i,0.1µM*,i,22.4%
COC(=O)c1[nH]c2ccccc2c1NC(=O)CCN1CCN(C2CCCCC2)CC1,?,-1.2%,i,?,?,-5.8%
COc1ccc(-c2cc(=O)c3ccccc3o2)cc1OC,15.8µM*,9.7%,·,·,·,·
